From PubChem BioAssay (Tox21)
Records with an inconclusive call do not appear. Activity calls are given as the source filed them. Unless noted, the call rests on the fitted dose curve; in most records, active means well fitted curve in the direction sought with a large enough effect in the repeat runs; inconclusive means weak or mixed curves; inactive means no such curve, though single readings can be large; an effect the other way counts as inactive or inconclusive.

Assays:
[1] = Caspase-3/7 induction in HepG2 cells by small molecules, qHTS assay (AID 1346978); further: nearly all actives have a fitted effect of over 15% in size
Summary of the method: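 Wild-type HepG2 cells, 2,000/well, settled 5 hr at 37 C and 5% CO2, then compound-treated for 17 hr; caspase-3/7 activity read by luminescent Caspase-Glo 3/7 after 30 min at room temperature.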

[2] = Caspase-3/7 induction in CHO-K1 cells by small molecules, qHTS assay (AID 1346980); further: nearly all actives have a fitted effect of over 15% in size
Summary of the method: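 Wild-type CHO-K1 cells exposed to compounds for 17hr at 37 C, 5% CO2. Caspase-3/7 activity then measured by Caspase-Glo 3/7 luminescence after 30min at room temperature.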

[3] = Caspase-3/7 induction in HepG2 cells by small molecules, qHTS cell viability counter screen (AID 1346981); further: series mostly up to about 92 µM; nearly all actives have a fitted effect of over 30% in size
Summary of the method: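 Wild-type HepG2 cells (2,000/well) were allowed to settle for 5 hr at 37 C, 5% CO2, then dosed with compounds in DMSO by pin transfer. After 16 hr at 37 C, CellTiter-Fluor was added and fluorescence read 1 hr later.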

[4] = molecular target: Acetylcholinesterase (Homo sapiens) (UniProt P22303); test: Acetylcholinesterase (AChE) small molecule antagonists: colormetric cell-based qHTS assay (AID 1347395; calls by dose curve; further: nearly all actives have a fitted effect of over 30% in size; further: potency means the concentration at half of the fitted maximal effect)
Summary of the method: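 Colorimetric readout: DTNB quantifies thiocholine from acetylthiocholine hydrolysed by endogenous AChE of SH-SY5Y cells (2,000/well, plated overnight). Compound pretreatment 30 min, substrate incubation 90 min, both 37 C.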

[5] = molecular target: Acetylcholinesterase (Homo sapiens) (UniProt P22303); test: Acetylcholinesterase (AChE) small molecule antagonists: enzyme-based qHTS assay (AID 1347397; calls by dose curve; further: nearly all actives have a fitted effect of over 55% in size); settings: Potency: AChE enzyme activity inhibition
Summary of the method: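 Recombinant human AChE (50 mU/mL) preincubated with compound 30 min at room temperature; acetylthiocholine plus DTNB then added, and thiocholine formation read colorimetrically after 10 min at room temperature. DMSO served as vehicle control.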

[6] = molecular target: Acetylcholinesterase (Homo sapiens) (UniProt P22303); test: Acetylcholinesterase (AChE) small molecule antagonists: fluorescence cell-based qHTS assay (AID 1347398; calls by dose curve; further: nearly all actives have a fitted effect of over 50% in size; further: potency means the concentration at half of the fitted maximal effect); settings: Potency: AChE activity
Summary of the method: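 SH-SY5Y cells (2000/well), attached overnight, incubated with compound 30 min at 37 C. Acetylthiocholine plus Thiolite Green then added for 40 min at room temperature. Thiocholine fluorescence (Ex/Em 490/520 nm) reports cellular AChE activity.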

[7] = molecular target: Acetylcholinesterase (Homo sapiens) (UniProt P22303); test: Acetylcholinesterase (AChE) small molecule antagonists: enzyme-based qHTS assay with human liver microsomes (AID 1347399; calls by dose curve; further: nearly all actives have a fitted effect of over 60% in size; further: potency means the concentration at half of the fitted maximal effect); settings: Potency: qHTS inhibition
Summary of the method: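 Recombinant human AChE (50 mU/mL in the enzyme mix) and human liver microsomes (0.25 mg/mL final) were preincubated with compound and NADPH (0.25 mg/mL final) for 30 min at 37 C. Acetylthiocholine/DTNB was then added; thiocholine was read colorimetrically after 10 min at room temperature.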

[8] = molecular target: Cytochrome P450 2D6 (Homo sapiens) (UniProt P10635); test: Cytochrome P450 Family 2 Subfamily D Member 6 (CYP2D6) small molecule antagonists: luciferase reporter qHTS assay (AID 1671196); further: nearly all actives have a fitted effect of over 50% in size; further: potency means the concentration at half of the fitted maximal effect
Summary of the method: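 CYP2D6 enzyme–substrate mix was held with compound for 10 min at room temperature, then NADPH regeneration solution was added and the reaction ran 1 h at room temperature. Luciferin product was detected by luminescence after 20 min with detection reagent.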

[9] = molecular target: Cytochrome P450 2C19 (Homo sapiens) (UniProt P33261); test: Cytochrome P450 Family 2 Subfamily C Member 19 (CYP2C19) small molecule antagonists: luciferase reporter qHTS assay (AID 1671197); further: nearly all actives have a fitted effect of over 65% in size; further: potency means the concentration at half of the fitted maximal effect
Summary of the method: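 Enzyme-substrate mix with proluciferin substrate (P450-Glo CYP2C19 system) preincubated with compounds 10 min at room temperature; NADPH regeneration solution added, 37C for 1 h; detection reagent stops reaction, luminescence read after 20 min. Ketoconazole positive control.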

[10] = molecular target: Cytochrome P450 1A2 (Homo sapiens) (UniProt P05177); test: Cytochrome P450 Family 1 Subfamily A Member 2 (CYP1A2) small molecule antagonists: luciferase reporter qHTS assay (AID 1671199); further: series mostly up to about 120 µM; nearly all actives have a fitted effect of over 50% in size
Summary of the method: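 Human CYP1A2 activity measured with a P450-Glo proluciferin substrate; compounds in DMSO preincubated 10 min at room temperature with enzyme-substrate mix, then NADPH regeneration system added for 1 h. Luciferin detection reagent, 20 min, luminescence read.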

[11] = molecular target: Cytochrome P450 3A4 (Homo sapiens) (UniProt P08684); test: Cytochrome P450 Family 3 Subfamily A Member 4 (CYP3A4) small molecule antagonists: luciferase reporter qHTS assay (AID 1671201); further: nearly all actives have a fitted effect of over 50% in size; further: potency means the concentration at half of the fitted maximal effect
Summary of the method: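 Recombinant human CYP3A4 converts a proluciferin substrate to luciferin over 1 h at room temperature after NADPH regeneration solution is added (compound preincubated 10 min); detection reagent stops reaction, luminescence read 20 min later as relative units.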

[12] = molecular target: Nuclear receptor subfamily 1 group I member 2 (Homo sapiens) (UniProt O75469); test: Human pregnane X receptor (PXR) small molecule agonists, qHTS assay (AID 1346982); further: nearly all actives have a fitted effect of over 35% in size; further: potency means the concentration at half of the fitted maximal effect
Summary of the method: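 PXR-Luc HepG2 cells (CYP3A4 promoter-driven luciferase) were seeded in medium with 5% charcoal-stripped FBS, left 5 hr at 37 C, then exposed to compounds in DMSO for 24 hr. Luminescence was read after ONE-Glo addition.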

[13] = molecular target: Cytochrome P450 2C9 (Homo sapiens) (UniProt P11712); test: Cytochrome P450 Family 2 Subfamily C Member 9 (CYP2C9) small molecule antagonists: luciferase reporter qHTS assay (AID 1671198); further: nearly all actives have a fitted effect of over 50% in size; further: potency means the concentration at half of the fitted maximal effect
Summary of the method: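 P450-Glo proluciferin substrate with CYP2C9 enzyme; 10 min RT preincubation, then NADPH regeneration 1 h at 37C; luciferin detection reagent 20 min RT, luminescence in relative luminescence units.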

[14] = molecular target: Voltage-gated inwardly rectifying potassium channel KCNH2 (Homo sapiens) (UniProt Q12809); test: Human Ether-a-go-go-Related Gene (hERG) channel small molecule antagonists: fluorescence cell-based qHTS assay (AID 1671200); further: nearly all actives have a fitted effect of over 50% in size; further: potency means the concentration at half of the fitted maximal effect
Summary of the method: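 Thallium flux as potassium surrogate: FluxOR II dye loaded 1 h at room temperature into hERG-expressing U2OS cells, then stimulus buffer added after 10 min. Kinetic 480 nm excitation/540 nm emission read, 2 min.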

[15] = Caspase-3/7 induction in CHO-K1 cells by small molecules, qHTS cell viability counter screen (AID 1346979); further: nearly all actives have a fitted effect of over 35% in size; further: potency means the concentration at half of the fitted maximal effect
Summary of the method: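 Cytotoxicity counter screen: CellTiter-Fluor added to compound-treated wild-type CHO-K1 cells at 16 h (37C, 5% CO2), fluorescence measured 1 h later; same wells as caspase-3/7 measurement.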

[16] = molecular target: Nuclear receptor subfamily 1 group I member 2 (Rattus norvegicus) (UniProt Q9R1A7); test: Rat pregnane X receptor (rPXR) activation by small molecules, qHTS assay (AID 1346983); settings: rPXR luciferase reporter cells, One-Glo luminescence, 24 h; max activation: hits give high values; further: nearly all actives have a fitted effect of over 20% in size
Summary of the method: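 Cell-based rPXR activation assay: rPXR cells, 2,000 per well, rested 5hr at 37 C, then exposed to compounds in DMSO for 24 hr at 37 C. Luciferase activity read by One-Glo luminescence after 30 min at room temperature.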

[17] = molecular target: Nuclear receptor subfamily 1 group I member 2 (Homo sapiens) (UniProt O75469); test: CYP3A4 induction through human pregnane X receptor (PXR) by small molecules, qHTS assay (AID 1346984); further: nearly all actives have a fitted effect of over 40% in size
Summary of the method: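 DPX-2 cells (HepG2 co-transfected with PXR and CYP3A4 promoter-luciferase) treated with compounds 24 h at 37C; luciferin-IPA CYP3A4 substrate 3uM final added for 3 h, then One-Glo; luminescence read. qHTS format.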
On the % scale 0 is the no-effect control and ±100 the full control effect.

Nuclear receptor subfamily 1 group I member 2 (Homo sapiens), sequence (O75469 whole entry, looked up): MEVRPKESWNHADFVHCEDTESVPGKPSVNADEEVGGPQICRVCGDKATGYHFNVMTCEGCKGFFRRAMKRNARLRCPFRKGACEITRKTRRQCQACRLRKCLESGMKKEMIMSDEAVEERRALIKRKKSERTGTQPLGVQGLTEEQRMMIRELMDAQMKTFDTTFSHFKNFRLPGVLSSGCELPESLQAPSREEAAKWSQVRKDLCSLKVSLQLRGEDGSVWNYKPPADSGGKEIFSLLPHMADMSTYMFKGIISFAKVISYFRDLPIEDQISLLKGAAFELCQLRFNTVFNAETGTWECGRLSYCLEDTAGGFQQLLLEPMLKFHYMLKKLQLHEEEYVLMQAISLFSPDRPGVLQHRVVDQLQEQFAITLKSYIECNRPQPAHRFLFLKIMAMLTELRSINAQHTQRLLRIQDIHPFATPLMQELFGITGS
Cytochrome P450 2D6 (Homo sapiens), sequence (P10635 whole entry, looked up): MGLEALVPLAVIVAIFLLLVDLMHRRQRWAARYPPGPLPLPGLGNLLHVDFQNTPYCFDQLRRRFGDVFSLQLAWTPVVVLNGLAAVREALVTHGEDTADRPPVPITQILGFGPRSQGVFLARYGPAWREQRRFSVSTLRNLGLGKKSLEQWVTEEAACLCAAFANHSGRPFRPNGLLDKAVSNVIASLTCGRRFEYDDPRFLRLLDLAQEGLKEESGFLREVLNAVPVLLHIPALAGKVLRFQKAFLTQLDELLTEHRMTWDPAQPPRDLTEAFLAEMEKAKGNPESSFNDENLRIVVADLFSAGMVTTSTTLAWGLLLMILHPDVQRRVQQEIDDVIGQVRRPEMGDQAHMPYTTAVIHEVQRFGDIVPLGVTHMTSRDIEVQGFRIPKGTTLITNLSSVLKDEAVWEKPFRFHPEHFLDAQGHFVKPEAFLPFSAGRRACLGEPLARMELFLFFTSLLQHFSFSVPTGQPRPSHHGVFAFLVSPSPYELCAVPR
Acetylcholinesterase (Homo sapiens), sequence (P22303 whole entry, looked up): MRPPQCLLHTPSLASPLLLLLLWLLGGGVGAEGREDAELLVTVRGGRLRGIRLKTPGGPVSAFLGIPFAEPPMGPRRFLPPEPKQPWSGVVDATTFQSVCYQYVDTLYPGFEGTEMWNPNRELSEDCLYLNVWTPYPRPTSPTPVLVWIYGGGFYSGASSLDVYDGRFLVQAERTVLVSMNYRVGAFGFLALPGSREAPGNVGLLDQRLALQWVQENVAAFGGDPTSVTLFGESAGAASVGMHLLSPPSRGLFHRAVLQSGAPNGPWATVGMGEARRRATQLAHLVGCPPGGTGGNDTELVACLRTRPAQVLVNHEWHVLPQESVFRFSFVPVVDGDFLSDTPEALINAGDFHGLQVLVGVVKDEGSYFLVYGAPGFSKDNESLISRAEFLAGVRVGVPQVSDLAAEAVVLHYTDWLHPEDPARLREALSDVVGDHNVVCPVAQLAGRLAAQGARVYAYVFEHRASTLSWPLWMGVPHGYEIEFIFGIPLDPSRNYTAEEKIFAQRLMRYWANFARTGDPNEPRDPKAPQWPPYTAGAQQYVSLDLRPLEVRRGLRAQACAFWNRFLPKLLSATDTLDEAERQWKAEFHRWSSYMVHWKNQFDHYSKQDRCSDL
Cytochrome P450 1A2 (Homo sapiens), sequence (P05177 whole entry, looked up): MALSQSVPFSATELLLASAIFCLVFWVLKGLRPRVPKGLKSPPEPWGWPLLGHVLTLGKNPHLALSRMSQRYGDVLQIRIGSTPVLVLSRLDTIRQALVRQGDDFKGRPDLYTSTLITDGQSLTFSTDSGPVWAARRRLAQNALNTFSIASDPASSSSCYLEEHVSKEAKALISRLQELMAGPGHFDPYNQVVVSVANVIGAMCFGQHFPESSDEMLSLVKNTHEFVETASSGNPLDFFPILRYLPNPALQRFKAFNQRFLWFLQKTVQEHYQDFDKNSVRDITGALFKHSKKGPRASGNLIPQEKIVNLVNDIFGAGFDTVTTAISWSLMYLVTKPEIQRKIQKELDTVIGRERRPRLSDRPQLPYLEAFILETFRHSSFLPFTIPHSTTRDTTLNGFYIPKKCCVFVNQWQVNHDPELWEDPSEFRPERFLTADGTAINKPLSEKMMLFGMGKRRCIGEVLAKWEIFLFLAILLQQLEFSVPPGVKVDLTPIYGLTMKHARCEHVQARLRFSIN
Cytochrome P450 2C19 (Homo sapiens), sequence (P33261 whole entry, looked up): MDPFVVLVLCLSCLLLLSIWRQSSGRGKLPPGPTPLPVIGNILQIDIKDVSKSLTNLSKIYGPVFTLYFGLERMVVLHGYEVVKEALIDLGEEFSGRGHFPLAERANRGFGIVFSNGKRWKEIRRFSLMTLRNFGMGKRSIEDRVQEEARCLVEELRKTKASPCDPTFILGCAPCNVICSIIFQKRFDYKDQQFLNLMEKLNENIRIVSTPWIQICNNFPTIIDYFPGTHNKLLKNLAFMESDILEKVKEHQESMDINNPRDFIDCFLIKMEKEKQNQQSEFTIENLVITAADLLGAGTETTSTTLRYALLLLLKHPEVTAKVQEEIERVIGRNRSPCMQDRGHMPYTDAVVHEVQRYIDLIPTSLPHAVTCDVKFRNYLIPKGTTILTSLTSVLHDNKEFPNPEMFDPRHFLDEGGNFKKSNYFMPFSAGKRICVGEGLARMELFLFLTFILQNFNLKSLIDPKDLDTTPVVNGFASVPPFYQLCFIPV
Voltage-gated inwardly rectifying potassium channel KCNH2 (Homo sapiens), sequence (Q12809 whole entry, looked up): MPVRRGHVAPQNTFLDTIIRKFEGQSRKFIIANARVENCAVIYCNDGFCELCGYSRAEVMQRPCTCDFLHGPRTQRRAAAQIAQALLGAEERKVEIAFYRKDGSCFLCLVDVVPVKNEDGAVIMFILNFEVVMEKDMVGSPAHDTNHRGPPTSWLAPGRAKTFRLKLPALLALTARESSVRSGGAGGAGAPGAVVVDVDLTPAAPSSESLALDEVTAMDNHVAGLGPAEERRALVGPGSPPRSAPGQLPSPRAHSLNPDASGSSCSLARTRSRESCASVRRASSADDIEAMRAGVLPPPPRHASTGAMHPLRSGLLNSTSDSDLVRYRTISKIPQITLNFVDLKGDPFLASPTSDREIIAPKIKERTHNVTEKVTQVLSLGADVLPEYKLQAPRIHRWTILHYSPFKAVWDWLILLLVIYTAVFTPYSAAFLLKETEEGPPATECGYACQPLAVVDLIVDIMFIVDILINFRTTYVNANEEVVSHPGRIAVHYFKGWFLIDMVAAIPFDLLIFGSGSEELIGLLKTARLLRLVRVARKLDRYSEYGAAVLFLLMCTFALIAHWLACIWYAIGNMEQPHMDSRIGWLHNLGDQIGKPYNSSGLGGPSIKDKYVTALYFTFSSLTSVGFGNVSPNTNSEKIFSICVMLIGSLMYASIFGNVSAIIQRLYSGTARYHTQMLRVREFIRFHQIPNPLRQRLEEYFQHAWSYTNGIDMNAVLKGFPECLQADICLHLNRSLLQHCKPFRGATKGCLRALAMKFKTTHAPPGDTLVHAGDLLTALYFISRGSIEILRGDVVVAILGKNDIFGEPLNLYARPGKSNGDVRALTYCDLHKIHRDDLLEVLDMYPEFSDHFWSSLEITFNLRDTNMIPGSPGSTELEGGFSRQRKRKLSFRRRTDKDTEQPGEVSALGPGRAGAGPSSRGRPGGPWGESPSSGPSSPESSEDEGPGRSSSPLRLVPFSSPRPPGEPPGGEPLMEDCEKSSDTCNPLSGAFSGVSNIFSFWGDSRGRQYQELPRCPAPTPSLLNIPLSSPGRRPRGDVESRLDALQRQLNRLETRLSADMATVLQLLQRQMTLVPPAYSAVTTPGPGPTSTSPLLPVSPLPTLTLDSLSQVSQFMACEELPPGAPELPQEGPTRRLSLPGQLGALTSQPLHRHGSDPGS
Cytochrome P450 2C9 (Homo sapiens), sequence (P11712 whole entry, looked up): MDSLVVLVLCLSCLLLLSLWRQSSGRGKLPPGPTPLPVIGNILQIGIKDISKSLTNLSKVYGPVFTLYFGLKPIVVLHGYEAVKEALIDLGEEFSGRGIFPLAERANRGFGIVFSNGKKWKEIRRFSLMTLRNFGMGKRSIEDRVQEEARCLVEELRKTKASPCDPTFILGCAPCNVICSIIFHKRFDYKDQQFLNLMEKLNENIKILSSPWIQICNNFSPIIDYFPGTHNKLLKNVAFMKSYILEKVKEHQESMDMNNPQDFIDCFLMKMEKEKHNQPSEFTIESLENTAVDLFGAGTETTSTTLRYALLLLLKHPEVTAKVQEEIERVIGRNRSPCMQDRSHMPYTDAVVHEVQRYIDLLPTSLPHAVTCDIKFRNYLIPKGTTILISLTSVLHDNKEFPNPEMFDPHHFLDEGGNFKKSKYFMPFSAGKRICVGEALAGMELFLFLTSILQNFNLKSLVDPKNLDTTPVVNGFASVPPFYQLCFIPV
Cytochrome P450 3A4 (Homo sapiens), sequence (P08684 whole entry, looked up): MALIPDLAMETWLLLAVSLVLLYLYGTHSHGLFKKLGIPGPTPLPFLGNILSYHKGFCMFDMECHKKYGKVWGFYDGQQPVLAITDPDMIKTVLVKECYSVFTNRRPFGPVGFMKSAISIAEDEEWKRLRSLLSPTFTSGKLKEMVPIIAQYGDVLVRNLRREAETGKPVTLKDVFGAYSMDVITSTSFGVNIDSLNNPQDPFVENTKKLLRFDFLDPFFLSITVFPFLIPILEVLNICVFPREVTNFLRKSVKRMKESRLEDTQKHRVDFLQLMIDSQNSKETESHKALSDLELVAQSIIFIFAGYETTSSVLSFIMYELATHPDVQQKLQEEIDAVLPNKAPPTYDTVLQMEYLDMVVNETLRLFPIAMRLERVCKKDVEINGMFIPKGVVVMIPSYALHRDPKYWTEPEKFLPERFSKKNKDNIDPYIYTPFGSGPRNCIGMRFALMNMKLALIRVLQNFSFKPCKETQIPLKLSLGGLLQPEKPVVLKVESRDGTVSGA

ClC1=C(Cl)[C@]2(Cl)[C@H]3[C@H]([C@H]4C=C[C@H]3C4)[C@@]1(Cl)C2(Cl)Cl
active: Potency [9] 15.9 µM | Potency [11] 1 µM
inactive: Potency [1] | Potency [2] | Potency [3] | Potency [4] | Potency [5] | Potency [6] | Potency [7] | Potency [8] | Potency [10]

Cc1cc(Cl)ccc1O[C@H](C)C(=O)O
inactive: Potency [1] | Potency [2] | Potency [3] | Potency [12] | Potency [4] | Potency [5] | Potency [6] | Potency [7] | Potency [8] | Potency [9] | Potency [13] | Potency [10] | Potency [14] | Potency [11]

ClC(Cl)=C(Cl)Cl
inactive: Potency [1] | Potency [15] | Potency [12] | Potency [4] | Potency [5] | Potency [6] | Potency [7] | Potency [8] | Potency [9] | Potency [13] | Potency [14] | Potency [11]

CC(C)[C@H](C(=O)OC(C#N)c1cccc(Oc2ccccc2)c1)c1ccc(OC(F)F)cc1 (stereo not given in full)
inactive: Potency [1] | Potency [2] | Potency [3] | Potency [4] | Potency [6] | Potency [7] | Potency [10] | Potency [14]
active: Potency [12] 9.69 µM | Potency [8] 5.03 µM | Potency [9] 17.8 µM | Potency [13] 3.99 µM

Cc1c(Cl)c(=O)oc2cc(OP(=O)(OCCCl)OCCCl)ccc12
active: Potency [12] 11.9 µM | Potency [4] 3.89 µM | Potency [6] 275 nM | Potency [7] 3.09 µM | Potency [8] 3.47 µM | Potency [9] 2.19 µM | Potency [13] 3.89 µM
inactive: Potency [1] | Potency [2] | Potency [3] | max activation [16] 8.02% | Potency [17] | Potency [11]

CC(=O)C(Cl)(Cl)Cl
inactive: Potency [1] | Potency [4] | Potency [6] | Potency [7] | Potency [14] | Potency [11]
active: Potency [15] 14.8 µM | Potency [12] 23.5 µM | Potency [9] 54.5 µM | Potency [13] 15.3 µM

O=C1NCN(c2ccccc2)C12CCN(CC1COc3ccccc3O1)CC2 (stereo not given)
inactive: Potency [1] | Potency [2] | Potency [3] | Potency [4] | Potency [5] | Potency [6] | Potency [7] | Potency [10]
active: Potency [12] 5.96 µM | Potency [8] 0.11 µM | Potency [9] 4.36 µM | Potency [13] 8.71 µM | Potency [14] 7.56 µM

CN(C)CCc1c[nH]c2cccc(O)c12
active: Potency [4] 19.8 µM | Potency [8] 7.03 µM | Potency [9] 19.8 µM | Potency [13] 7.89 µM
inactive: Potency [1] | Potency [2] | Potency [3] | Potency [12] | Potency [7] | Potency [14]
